Screens (PubChem)
Pf growth 48h = inhibits P. falciparum growth in the first generation, 48 h; P. falciparum luciferase growth in erythrocytes, 48 h; Potency, µM (top dose mostly 28.7 µM), for inactives: at the highest dose activity change, negative = inhibition, hits mostly inhibitors; actives 5.9% (n = 310,000); AID 504832; note: potency is the fitted concentration of half-maximal effect; % is set by controls: 0 for no effect and ±100 for the full control effect
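Growth was read as firefly luciferase luminescence after a 48 h, 37 C, 5% CO2 exposure of compounds to reporter-bearing P. falciparum cultures (0.1% parasitemia, 2% hematocrit final) in Albumax-supplemented RPMI 1640.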
Shiga inhibitor = Shiga toxin inhibition; Vero cells, Shiga toxin protein synthesis inhibition reporter; inhibition, % at 38.7 µM; actives 9.2% (n = 290,000); AID 2315; in the data active = inhibition mostly above about 28%, no sharp cut-off; inactive = mostly below about 43%; note: 0% is about no effect
LmPK inhibitor = inhibitors of Leishmania mexicana pyruvate kinase; Q27686; purified LmPK, Kinase-Glo ATP luminescence, 1 h; Potency, µM (top dose mostly 57.5 µM), for inactives: at the highest dose activity change, negative = inhibition, usual class: inhibitors; actives 0.37% (n = 290,000); note: potency is the fitted concentration of half-maximal effect; % is set by controls: 0 for no effect and ±100 for the full control effect
Target sequence (Q27686 whole entry, looked up): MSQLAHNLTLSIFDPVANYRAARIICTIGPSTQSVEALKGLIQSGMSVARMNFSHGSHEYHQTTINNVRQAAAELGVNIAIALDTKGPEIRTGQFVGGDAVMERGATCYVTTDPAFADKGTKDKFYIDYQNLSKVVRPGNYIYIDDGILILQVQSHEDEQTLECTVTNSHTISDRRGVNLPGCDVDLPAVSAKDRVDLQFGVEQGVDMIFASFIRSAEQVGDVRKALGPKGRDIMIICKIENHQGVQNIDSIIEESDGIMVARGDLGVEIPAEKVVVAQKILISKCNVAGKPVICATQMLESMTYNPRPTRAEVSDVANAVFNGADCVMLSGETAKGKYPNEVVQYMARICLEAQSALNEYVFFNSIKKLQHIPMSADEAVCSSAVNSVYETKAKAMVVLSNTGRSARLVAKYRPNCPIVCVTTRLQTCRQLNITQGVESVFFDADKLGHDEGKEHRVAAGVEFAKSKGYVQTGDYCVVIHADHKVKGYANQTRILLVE
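qHTS format; LmPK 0.1 nM; substrates PEP 0.5 mM and ADP 0.1 mM. One-hour room-temperature incubation, then coupled luciferase luminescence; 0.5 nM enzyme wells mark activation.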
Pf growth 96h = P. falciparum growth inhibition at 96 hour, primary screen for plastid delayed-death inhibitors. P. falciparum luciferase reporter growth, 96 h. Potency, µM (series often up to 28.7 µM), for inactives: at the highest dose activity change, negative = inhibition, hits mostly inhibitors. actives 6.9% (n = 320,000); note: potency is the fitted concentration of half-maximal effect; % is set by controls: 0 for no effect and ±100 for the full control effect
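Luminescence readout: decreased luciferase signal marks inhibited growth of reporter-expressing P. falciparum in infected red cells (2% hematocrit, 0.05% parasitemia final), exposed to compound two generations (96 h, 37 C, 5% CO2).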
Cycloheximide cs = counter-screen for Shiga toxin inhibitors: cycloheximide protein synthesis inhibition; cell reporter, cycloheximide protein synthesis inhibition counterscreen; max response, %; actives 12% (n = 300,000); in the data active = max response mostly above about 13%, no sharp cut-off; inactive = mostly below about 14%; note: read at 38.3 µM for the half of the compounds with a filed dose; 0% is about no effect
Active calls of the source: *; ? = inconclusive; . = no result shown; [ ] = another dose, or the depositor's remark. This is a sample that favours compounds with a hit; in the whole collection about 22% have one here. Unless noted, calls come from the whole dose curve; as a rule, active = well fitted inhibition curve with a large enough effect; inconclusive = small, poorly fitted or top-dose-only effect, or another doubt; inactive = no such curve, though single readings can be large or run the other way.

SMILES | Pf growth 48h | Shiga inhibitor | LmPK inhibitor | Pf growth 96h | Cycloheximide cs
O=C(Nc1ccc(Br)cc1)c1cccc(N2C(=O)C3CCCCC3C2=O)c1 (configuration not stated) | 16.7% | -10.2 | -4.2% | 1.1% | -3.6
O=c1cc(N2CCCCC2)c(-c2ccccc2)nn1Cc1ccc(F)cc1 | ? | -1.7 | -3.7% | 13.1µM* | -3.8
CCc1c(C)c(C#N)c2nc3ccccc3n2c1NCCOC | 1.65µM* | 14.8 | -4.3% | ? | 2.7
Cc1ccc(N(C)S(=O)(=O)c2c(C)noc2/C=C/N(C)C)cc1 | 17.8% | -7.9 | 4.3% | -3.1% | 1.4
O=C(COC(=O)c1cccc(S(=O)(=O)N2CCOCC2)c1)c1ccccc1 | 15.4% | 99.6* | 4.9% | ? | 40.5*
O=C(Nc1nc2n(n1)C(c1ccc(Cl)cc1)CC(c1ccc(Cl)cc1)N2)c1ccco1 (configuration not stated) | 10.4µM* | -5.5 | -1.5% | ? | -1.2
CCOc1ccccc1C(=O)NCC(=O)N(C)Cc1ccccc1C | 10.4µM* | -2.6 | 2.0% | 13.1µM* | -0.9
COC(=O)CCCNC(=O)c1ccc2oc(CCCc3ccccc3)nc2c1 | -11.2% | 20.6* | -4.6% | ? | 24.0*
CCCCC(C(=O)NC1CCCC1)N(Cc1ccco1)C(=O)Cn1nnc(-c2ccc(F)cc2)n1 (configuration not stated) | . | 8.5 | 2.6% | 11.7µM* | -2.4
Cc1cccc(C)c1-n1c(SCC(=O)N2CC(=O)Nc3ccccc32)nc2ccccc2c1=O | 13.1µM* | -4.6 | -0.8% | -101.1% | -5.1
O=C(CN1C(=O)CCC1=O)Nc1cccc(NC(=O)CN2C(=O)CCC2=O)c1 | 13.0% | -21.4 | 1.9%[11.5 µM] | 34.8% | -5.2
COc1cc2[nH]c(=S)nc(NCCc3ccc(C)cc3)c2cc1OC | 2.62µM* | -4.6 | 0.3% | 8.4% | -0.8
COc1ccccc1N1C(=O)S/C(=C\c2cc(C)n(C)c2C)C1=O | 78.8% | 56.5* | 1.5% | 37.9% | 28.5*
CCCCC(c1nnnn1CC1CCCO1)N1CCN(Cc2ccccc2)CC1 (configuration not stated) | ? | 2.2 | 5.7% | ? | -1.7
CCOC(=O)N1N=C(c2ccccc2)CC1(O)C(F)(F)F (configuration not stated) | 123.8% | 101.1* | -16.6% | 149.7% | 49.3*
CN(C(=O)C1CCC(=O)N(CCCN2CCCC2=O)C1)C(C1CC1)C1CC1 (configuration not stated) | 9.3% | 2.2 | 5.8% | 37.2% | 3.0
Cc1ccc(-c2nc(NC(=O)CSc3ncn[nH]3)ns2)cc1 | 20.4% | 59.4* | -2.7% | 14.8% | 16.4*
O=C(NNc1nc2ccccc2s1)Nc1ccc(Cl)c(Cl)c1 | 19.8% | 59.6* | -3.6% | 117.8% | 39.7*
COc1ccc(NS(=O)(=O)c2cccc(C(=O)N(C)CC(=O)Nc3ccc(C)cc3)c2)cc1 | -2.6% | . | . | ? | .
Cc1c(CCO)c(=O)[nH]n1S(=O)(=O)c1ccccc1 | 3.29µM* | -8.8 | 8.0% | -6.1% | -3.4
COc1nc(-c2ccncc2)nc2ccccc12 | ? | 7.5 | 1.1% | ? | 1.3
CC1(C)Cc2c(cnn2-c2ccc(F)cc2)C(NC(=O)CCN2CCCCC2=O)C1 (configuration not stated) | -1.4% | 28.9 | -10.1% | ? | 8.7
Cc1ccc(S(=O)(=O)N(C)CC(=O)OCc2nnc(-c3ccccc3)o2)cc1 | 7.8% | 32.7 | 4.1% | 9.2% | 7.8
CCC1Oc2ccc(C)cc2N(CC(=O)NCC2CCCO2)C1=O (configuration not stated) | 0.0% | -12.9 | 10.2% | -2.9% | -6.9
Cc1cc(C)nc(SCC(=O)N(C)CC(=O)Nc2c(Cl)cccc2Cl)n1 | 16.7% | . | . | 9.6% | .
SMILES | Pf growth 48h | Shiga inhibitor | LmPK inhibitor | Pf growth 96h | Cycloheximide cs
CCOC(=O)N/N=C/c1ccc(F)cc1 | 58.7% | 69.9* | -2.8% | 62.6% | 38.7*
O=C(C1=C[C@H](c2csc3ccccc23)C[C@H](OCc2ccc(CO)cc2)O1)N1CCOCC1 | -24.9% | -12.8 | 5.2% | ? | -1.8
Cc1cc(C(=O)NNC(=S)Nc2cccc(C(F)(F)F)c2)nn1C | 18.6% | 32.7 | -2.5% | 40.7% | 18.2*
Cc1ccc(CNC(=O)CNS(=O)(=O)c2ccc3c(c2)C(C)(C)C(=O)N3C)cc1 | 39.2% | -5.1 | 0.8% | -6.6% | -0.4
CCN(C(=O)COC(=O)CNC(=O)c1ccc(C)cc1)c1c(N)n(Cc2ccccc2)c(=O)[nH]c1=O | -8.2% | . | . | 13.1% | .
Cn1c(=O)c2c(nc(Cc3ccc(N)cc3)n2C)n(C)c1=O | -0.2% | -6.7 | -1.8% | 0.0% | 0.6
CCOC(=O)C1(CC2CCCCO2)CCN(Cc2cc(F)ccc2-n2cccn2)CC1 (configuration not stated) | 16.8% | 72.0 | -3.7% | -25.1% | 26.7*
NC(=Nc1ccc(Br)cc1)c1ccccc1 | 37.1% | 76.0* | 0.7% | 8.7% | 19.7*
Cc1cc(CNC(=O)CC2C(=O)NCCN2CC(c2ccccc2)c2ccccc2)on1 (configuration not stated) | 1.5% | 13.8 | 1.2% | 14.7µM* | -2.4
